# Data published in PubChem BioAssay (NCI).
# About 79,000 compounds went through this panel and 15% of them were active in at least one assay; those are over-represented in the sample as a whole. A number with no mark means an inactive call. The source made the active and inactive calls. Rule as the data show it: active = growth inhibition above about 70%; inactive = the rest.
# How the values were obtained:
# [1] = NCI Yeast Anticancer Drug Screen. Data for the rad52 strain (AID 147);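 also: 0% = growth of vehicle-treated control cultures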; conditions: S. cerevisiae rad52 mutant growth inhibition, active compounds read high
# In short: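 Measured: yeast growth inhibition. System: strain with a defined DNA damage repair alteration. Reference: vehicle-treated control cultures.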
# [2] = NCI Yeast Anticancer Drug Screen. Data for the wt1 strain (AID 149);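 also: 0% = growth of vehicle-treated wt1 cultures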; conditions: S. cerevisiae wt1 strain (SPY 50644) growth inhibition, active compounds read high
# In short: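 wt1 yeast, compound-treated; % growth inhibition vs vehicle control.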
# [3] = NCI Yeast Anticancer Drug Screen. Data for the rad50EPP+ strain (AID 151);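 also: 0% = growth of vehicle-treated control cultures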; conditions: S. cerevisiae rad50 mutant strain, active compounds read high
# In short: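 One strain with a rad50 alteration (rad50EPP+) was compound-treated, its growth then compared to that of vehicle controls.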
# [4] = NCI Yeast Anticancer Drug Screen. Data for the mgt1 strain (AID 153); conditions: S. cerevisiae mgt1 mutant growth inhibition, active compounds read high
# In short: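 After exposure of the mgt1 yeast mutant to compound, growth was measured and reported as inhibition compared with vehicle controls.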
# [5] = NCI Yeast Anticancer Drug Screen. Data for the rad50 strain (AID 155);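 also: 0% = growth of vehicle-only cultures of the same strain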; conditions: S. cerevisiae rad50 strain growth inhibition, active compounds read high
# In short: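 Genetically altered yeast (DNA repair pathway); compound treatment; growth inhibition vs vehicle ctrl.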
# [6] = NCI Yeast Anticancer Drug Screen. Data for the mec2-1 strain (AID 157); conditions: S. cerevisiae mec2-1 strain, active compounds read high
# In short: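 Test agents were screened against the mec2-1 yeast strain, with defined DNA repair or cell cycle alteration. Growth was scored as inhibition against vehicle-only controls.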
# [7] = NCI Yeast Anticancer Drug Screen. Data for the sgs1 mgt1 strain (AID 161);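 also: 0% = growth of cultures given vehicle only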; conditions: S. cerevisiae sgs1 mgt1 strain, active compounds read high
# In short: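 Test agents were incubated with a DNA-repair-mutant yeast strain. Growth was then read and compared against vehicle-treated controls.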
# [8] = NCI Yeast Anticancer Drug Screen. Data for the CLN2oe strain (AID 163);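 also: 0% = growth of vehicle-only control cultures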; conditions: S. cerevisiae CLN2oe strain, active compounds read high
# In short: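 Here, growth inhibition in a cell-cycle-altered yeast strain after compound exposure was quantified against vehicle control growth.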
# [9] = NCI Yeast Anticancer Drug Screen. Data for the cln2 rad14 strain (AID 165);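 also: 0% = growth equal to vehicle treated cultures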; conditions: S. cerevisiae cln2 rad14 strain, active compounds read high
# In short: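 Growth of compound-exposed yeast (cln2 rad14 genotype) measured and expressed as inhibition relative to vehicle.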
# [10] = NCI Yeast Anticancer Drug Screen. Data for the bub3 strain (AID 167); conditions: S. cerevisiae bub3 mutant strain, active compounds read high
# In short: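 Yeast carrying a defined mutation is treated with each compound, and growth is compared with that of vehicle-exposed cells to give inhibition.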
# [11] = NCI Yeast Anticancer Drug Screen. Data for the wt2 strain (AID 169);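 also: 0% = growth of vehicle-treated yeast cultures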; conditions: S. cerevisiae wt2 strain growth inhibition, active compounds read high
# In short: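 Genetically defined yeast strains from a DNA-repair/cell-cycle panel were used. Compound-exposed yeast growth was measured, and the inhibition was calculated relative to vehicle treatment.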
# [12] = NCI Yeast Anticancer Drug Screen. Data for the sgs1 strain (AID 173);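 also: 0% = growth of vehicle-only control cultures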; conditions: S. cerevisiae sgs1 mutant, active compounds read high
# In short: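 Relative growth inhibition, referenced to vehicle, was determined in a yeast strain with a defined alteration affecting DNA damage repair or cell cycle control after compound exposure.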
# [13] = NCI Yeast Anticancer Drug Screen. Data for the mlh1 rad18 strain (AID 175); conditions: S. cerevisiae mlh1 rad18 strain growth inhibition, active compounds read high
# In short: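 In this whole-cell yeast screen, a strain with altered DNA damage repair is challenged with compound, and its growth is measured against matched vehicle-treated controls.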
# [14] = NCI Yeast Anticancer Drug Screen. Data for the rad18 strain (AID 177); conditions: S. cerevisiae rad18 mutant growth inhibition, active compounds read high
# In short: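 Screen uses a yeast strain with a defined lesion in DNA damage repair; compound effect is read as loss of growth compared to untreated vehicle cultures.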
# [15] = NCI Yeast Anticancer Drug Screen. Data for the rad14 strain (AID 159);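 also: 0% = growth of vehicle-treated control cultures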; conditions: S. cerevisiae rad14 strain growth inhibition, active compounds read high
# In short: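 Test compounds were applied to a repair-deficient yeast strain. Its growth was then compared with that of cultures given vehicle alone, and inhibition was expressed relative to those controls.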
# [16] = NCI Yeast Anticancer Drug Screen. Data for the mlh1 strain (AID 171);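 also: 0% = growth of vehicle-treated control cultures of the same strain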; conditions: S. cerevisiae mlh1 strain growth inhibition, active compounds read high
# In short: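 Here the genetically defined yeast mutant is grown with each compound, and the extent to which its growth falls below that of vehicle-exposed cells is reported.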
# [17] = at 5.0 µM (retest, dose inferred, filed as 0.5)
# [18] = at 50.0 µM (retest, dose inferred, filed as 5.0)
smiles,measurement,setting,value
COc1cc2cc3c4cc(OC)c(OC)cc4cc[n+]3c(C)c2cc1OC,growth inhibition,[1]; at 1.2 µM,-21%
same,growth inhibition,[1]; at 3.7 µM,-21%
same,growth inhibition,[1]; at 11.0 µM,-16%
same,growth inhibition,[1]; at 33.0 µM,-20%
same,growth inhibition,[1]; at 100.0 µM,-13%
same,growth inhibition,[2]; at 1.2 µM,-33%
same,growth inhibition,[2]; at 3.7 µM,-31%
same,growth inhibition,[2]; at 11.0 µM,-32%
same,growth inhibition,[2]; at 33.0 µM,-37%
same,growth inhibition,[2]; at 100.0 µM,-31%
same,growth inhibition,[3]; at 1.2 µM,-18%
same,growth inhibition,[3]; at 3.7 µM,-17%
same,growth inhibition,[3]; at 11.0 µM,-21%
same,growth inhibition,[3]; at 33.0 µM,-20%
same,growth inhibition,[3]; at 100.0 µM,-26%
same,growth inhibition,[4]; at 1.2 µM,-21%
same,growth inhibition,[4]; at 3.7 µM,-29%
same,growth inhibition,[4]; at 11.0 µM,-38%
same,growth inhibition,[4]; at 33.0 µM,-34%
same,growth inhibition,[4]; at 100.0 µM,-31%
same,growth inhibition,[5]; at 1.2 µM,5%
same,growth inhibition,[5]; at 3.7 µM,1%
same,growth inhibition,[5]; [17],59%
same,growth inhibition,[5]; at 11.0 µM,3%
same,growth inhibition,[5]; at 33.0 µM,10%
same,growth inhibition,[5]; [18],92% (active)
same,growth inhibition,[5]; at 50.0 µM,51.4%
same,growth inhibition,[5]; at 100.0 µM,7%
same,growth inhibition,[6]; at 1.2 µM,-13%
same,growth inhibition,[6]; at 3.7 µM,-11%
same,growth inhibition,[6]; [17],73% (active)
same,growth inhibition,[6]; at 11.0 µM,-7%
same,growth inhibition,[6]; at 33.0 µM,-16%
same,growth inhibition,[6]; [18],83% (active)
same,growth inhibition,[6]; at 50.0 µM,6.05%
same,growth inhibition,[6]; at 100.0 µM,-5%
same,growth inhibition,[7]; [17],-28%
same,growth inhibition,[7]; [18],-6%
same,growth inhibition,[7]; at 50.0 µM,36.6%
same,growth inhibition,[8]; at 1.2 µM,-22%
same,growth inhibition,[8]; at 3.7 µM,-35%
same,growth inhibition,[8]; at 11.0 µM,-28%
same,growth inhibition,[8]; at 33.0 µM,-39%
same,growth inhibition,[8]; at 100.0 µM,-5%
same,growth inhibition,[9]; [17],61%
same,growth inhibition,[9]; [18],26%
same,growth inhibition,[9]; at 50.0 µM,15.2%
same,growth inhibition,[10]; at 1.2 µM,0%
same,growth inhibition,[10]; at 3.7 µM,12%
same,growth inhibition,[10]; [17],5%
same,growth inhibition,[10]; at 11.0 µM,13%
same,growth inhibition,[10]; at 33.0 µM,6%
same,growth inhibition,[10]; [18],19%
same,growth inhibition,[10]; at 50.0 µM,79.8% (active)
same,growth inhibition,[10]; at 100.0 µM,9%
same,growth inhibition,[11]; at 1.2 µM,-30%
same,growth inhibition,[11]; at 3.7 µM,-28%
same,growth inhibition,[11]; at 11.0 µM,-35%
same,growth inhibition,[11]; at 33.0 µM,-31%
same,growth inhibition,[11]; at 100.0 µM,-22%
same,growth inhibition,[12]; at 1.2 µM,-19%
same,growth inhibition,[12]; at 3.7 µM,-17%
same,growth inhibition,[12]; at 11.0 µM,-28%
same,growth inhibition,[12]; at 33.0 µM,-27%
same,growth inhibition,[12]; at 100.0 µM,-11%
same,growth inhibition,[13]; [17],55%
same,growth inhibition,[13]; [18],80% (active)
same,growth inhibition,[13]; at 50.0 µM,-76.2%
same,growth inhibition,[14]; at 1.2 µM,-23%
same,growth inhibition,[14]; at 3.7 µM,-27%
same,growth inhibition,[14]; at 11.0 µM,-23%
same,growth inhibition,[14]; at 33.0 µM,-22%
same,growth inhibition,[14]; at 100.0 µM,-22%
Oc1ccc2ccccc2c1CCc1c(O)ccc2ccccc12,growth inhibition,[1]; at 1.2 µM,3%
same,growth inhibition,[1]; at 3.7 µM,14%
same,growth inhibition,[1]; at 11.0 µM,54%
same,growth inhibition,[1]; at 33.0 µM,94% (active)
same,growth inhibition,[1]; at 100.0 µM,85% (active)
same,growth inhibition,[2]; at 1.2 µM,5%
same,growth inhibition,[2]; at 3.7 µM,17%
same,growth inhibition,[2]; at 11.0 µM,19%
same,growth inhibition,[2]; at 33.0 µM,52%
same,growth inhibition,[2]; at 100.0 µM,88% (active)
same,growth inhibition,[3]; at 1.2 µM,28%
same,growth inhibition,[3]; at 3.7 µM,70% (active)
same,growth inhibition,[3]; at 11.0 µM,85% (active)
same,growth inhibition,[3]; at 33.0 µM,86% (active)
same,growth inhibition,[3]; at 100.0 µM,83% (active)
same,growth inhibition,[4]; at 1.2 µM,2%
same,growth inhibition,[4]; at 3.7 µM,6%
same,growth inhibition,[4]; at 11.0 µM,60%
same,growth inhibition,[4]; at 33.0 µM,95% (active)
same,growth inhibition,[4]; at 100.0 µM,87% (active)
same,growth inhibition,[5]; at 1.2 µM,5%
same,growth inhibition,[5]; at 3.7 µM,13%
same,growth inhibition,[5]; [17],15%
same,growth inhibition,[5]; at 11.0 µM,68%
same,growth inhibition,[5]; at 33.0 µM,93% (active)
same,growth inhibition,[5]; [18],94% (active)
same,growth inhibition,[5]; at 50.0 µM,95.1% (active)
same,growth inhibition,[5]; at 100.0 µM,86% (active)
same,growth inhibition,[15]; at 1.2 µM,3%
same,growth inhibition,[15]; at 3.7 µM,8%
same,growth inhibition,[15]; at 11.0 µM,28%
same,growth inhibition,[15]; at 33.0 µM,89% (active)
same,growth inhibition,[15]; at 100.0 µM,85% (active)
same,growth inhibition,[7]; [17],41%
same,growth inhibition,[7]; [18],94% (active)
same,growth inhibition,[7]; at 50.0 µM,95% (active)
same,growth inhibition,[8]; at 1.2 µM,7%
same,growth inhibition,[8]; at 3.7 µM,4%
same,growth inhibition,[8]; at 11.0 µM,97% (active)
same,growth inhibition,[8]; at 33.0 µM,92% (active)
same,growth inhibition,[8]; at 100.0 µM,82% (active)
same,growth inhibition,[9]; [17],6%
same,growth inhibition,[9]; [18],92% (active)
same,growth inhibition,[9]; at 50.0 µM,88.2% (active)
same,growth inhibition,[10]; at 1.2 µM,-1%
same,growth inhibition,[10]; at 3.7 µM,2%
same,growth inhibition,[10]; [17],45%
same,growth inhibition,[10]; at 11.0 µM,98% (active)
same,growth inhibition,[10]; at 33.0 µM,93% (active)
same,growth inhibition,[10]; [18],94% (active)
same,growth inhibition,[10]; at 50.0 µM,94.9% (active)
same,growth inhibition,[10]; at 100.0 µM,86% (active)
same,growth inhibition,[11]; at 1.2 µM,7%
same,growth inhibition,[11]; at 3.7 µM,16%
same,growth inhibition,[11]; at 11.0 µM,38%
same,growth inhibition,[11]; at 33.0 µM,66%
same,growth inhibition,[11]; at 100.0 µM,87% (active)
same,growth inhibition,[16]; at 1.2 µM,5%
same,growth inhibition,[16]; at 3.7 µM,8%
same,growth inhibition,[16]; at 11.0 µM,79% (active)
same,growth inhibition,[16]; at 33.0 µM,94% (active)
same,growth inhibition,[16]; at 100.0 µM,90% (active)
same,growth inhibition,[12]; at 1.2 µM,7%
same,growth inhibition,[12]; at 3.7 µM,19%
same,growth inhibition,[12]; at 11.0 µM,51%
same,growth inhibition,[12]; at 33.0 µM,92% (active)
same,growth inhibition,[12]; at 100.0 µM,88% (active)
same,growth inhibition,[13]; [17],55%
same,growth inhibition,[13]; [18],92% (active)
same,growth inhibition,[13]; at 50.0 µM,95.2% (active)
same,growth inhibition,[14]; at 1.2 µM,5%
same,growth inhibition,[14]; at 3.7 µM,15%
same,growth inhibition,[14]; at 11.0 µM,46%
same,growth inhibition,[14]; at 33.0 µM,91% (active)
same,growth inhibition,[14]; at 100.0 µM,85% (active)
